Bioassay records as filed in PubChem.
Compounds with a hit are over-represented: about 6.1% of the library has one in this group of screens.
D3 ag – D3 dopamine receptor (human) agonism. P35462. D3R DiscoveRx beta-arrestin cells, luminescence, 90 min. max activation, %. actives 0.58% (n = 410,000). AID 652048; in the data active = max activation above about 30%; note: 0% is about no effect
Target sequence (P35462 whole entry, looked up): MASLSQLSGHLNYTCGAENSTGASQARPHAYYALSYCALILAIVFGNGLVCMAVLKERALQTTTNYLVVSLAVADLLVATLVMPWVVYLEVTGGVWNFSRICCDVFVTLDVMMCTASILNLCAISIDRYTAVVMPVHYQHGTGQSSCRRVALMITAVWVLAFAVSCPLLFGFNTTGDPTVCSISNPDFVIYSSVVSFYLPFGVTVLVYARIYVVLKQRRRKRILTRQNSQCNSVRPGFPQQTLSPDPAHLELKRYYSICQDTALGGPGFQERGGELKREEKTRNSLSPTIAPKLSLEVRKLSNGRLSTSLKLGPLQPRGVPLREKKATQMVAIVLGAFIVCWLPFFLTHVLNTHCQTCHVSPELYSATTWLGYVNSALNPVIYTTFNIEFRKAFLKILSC
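Agonist mode: compounds and dopamine controls were applied to plated cells for 90 min at 37 degrees C after an overnight attachment at 1500 cells/well. Luminescent read-out followed 30 - 60 minutes at room temperature with DiscoveRx detection reagent.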
D1 agonist – agonists of human D1 dopamine receptor. HEK293 T-REx D1 cells, calcium flux, agonist mode. activation, % at 2 µM. actives 1% (n = 360,000); in the data active = activation above about 30%; note: 0% is about no effect
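Tetracycline-induced HEK293 TREx D1 cells, force-coupled to calcium signalling, were dye-loaded with a no-wash calcium kit. Compound was pin-added after a 10 s baseline. Fluorescence was read kinetically at 1 cycle/s for 180 s, with calcium rises flagged as agonism.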
D1 potentiator – human D1 dopamine receptor positive modulation; P21728; HEK293 TREx D1 cells, calcium flux, dopamine EC20 potentiation; potentiation, % at 10 µM; actives 0.036% (n = 360,000); in the data active = potentiation above about 30%; note: 0% is about no effect
D3 antag – antagonists of human D3 dopamine receptor; actives 2.5% (n = 360,000); max response, negative = inhibition, %; P35462; D3R cells, DiscoveRx beta-arrestin luminescence, antagonist mode; hits give low values; AID 652054; in the data active = max response below about -50%; inconclusive = no clear call, values can overlap the other calls; note: % is set by controls: 0 for no effect and ±100 for the full control effect
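Cells plated overnight at 1500 cells/well, then exposed to library compounds with dopamine controls for 90 minutes at 37 degrees C. DiscoveRx reagent added for 30–60 minutes at room temperature; luminescence read, quantitative HTS format.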
D1 antag – blocks dopamine activation of the human D1 receptor. activity change, negative = inhibition, % at 10 µM. AID 504652. HEK293 TREx D1 cells, calcium flux, dopamine EC80; hits give low values. actives 3.2% (n = 360,000); in the data active = activity change below about -30%; note: % is set by controls: 0 for no effect and ±100 for the full control effect
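Using tetracycline-induced force-coupled D1 Hek293 cells and a calcium dye, signals were followed for 180 s after compound, then for 180 s after EC80 dopamine, to detect inhibitors.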
* hit, by the source's call; ? = inconclusive; / = no result given.

SMILES | D3 ag | D1 agonist | D1 potentiator | D3 antag | D1 antag
COCCCNC(=O)CSc1nc2c(sc3ccccc32)c(=O)n1CCc1ccc(OC)c(OC)c1 | 9 | -1 | -1 | / | -10
Cc1nn(C)c(Oc2ccc(Cl)cc2)c1C(=O)O | 2 | 1 | -8 | -8 | -33*
O=C(Nc1cc(Cl)cc(Cl)c1)c1ccc(F)c(S(=O)(=O)N2CCCCCC2)c1 | -10 | 3 | 1 | / | 8
COc1ccccc1CCNS(=O)(=O)c1ccc(N2CCCCS2(=O)=O)cc1 | -1 | 13 | 0 | / | -12
CCN(CC)CCNc1cccc2sc3ccccc3c(=O)c12 | -12 | / | / | -28 | /
COc1ccccc1C(=O)NC1CC2CCC(C1)N2Cc1ccccc1 (configuration not stated) | -17 | 0 | -12 | -95* | -50*
O=C(Nc1ccc(F)cc1)c1ccc2c(=O)n3c(nc2c1)CCCCC3 | 4 | 4 | -11 | 2 | -6
Cc1nnc(SCC(=O)Nc2sc3c(c2C#N)CCCC3)[nH]c1=O | -9 | 0 | 1 | -54* | 0
CCCNC(=O)c1nnsc1S(=O)(=O)c1ccc(Cl)cc1 | -23 | 0 | -7 | -85* | -39*
COc1ccc(CNC(=O)C(=O)Nc2c3c(nn2-c2ccccc2)CSC3)cc1 | -2 | 10 | -1 | / | /
O=C1CCCc2cc(S(=O)(=O)NCC3CCC(C(=O)Nc4ccccc4F)CC3)ccc2N1 (configuration not stated) | 6 | 1 | -2 | / | 8
CCOc1cc(C2C(C#N)=C(N)OC3=C2C(=O)CC(C)(C)C3)cc([N+](=O)[O-])c1O (configuration not stated) | 4 | 4 | -3 | -12 | 10
S=c1[nH]ncn1/N=C/c1ccc(N2CCOCC2)cc1 | 1 | 2 | -5 | ? | -3
COc1cccc(CNS(=O)(=O)c2ccc3c(c2)C(C(C)C)C(=O)N3)c1 (configuration not stated) | -6 | 14 | -4 | / | -9
Cc1ccc(-c2cc(C(=O)NC3=NCCS3)c3ccccc3n2)cc1C | -11 | 2 | 4 | -8 | -5
COc1ccc(Oc2nc3c(c(=O)n(Cc4ccccc4Cl)c(=O)n3C)n2C)cc1 | 6 | 5 | -2 | / | -23
O=C(Nc1ccc(NC(=O)c2cc3ccccc3o2)cc1)c1ccc2c(c1)OCCO2 | 9 | 3 | 1 | 19 | -43*
CCN(CCn1cccn1)Cc1ccccc1OCC(O)CN1CCc2ccccc2C1 (configuration not stated) | -20 | 5 | -8 | -58* | -27
N=C1/C(=C\c2ccc(-c3ccc(C(=O)O)cc3)o2)C(=O)N=C2SC=C(c3ccccc3)N12 | -14 | 38* | -5 | -3 | -16
O=C(C1CCCN(Cc2ccncc2)C1)N1CCc2ccccc2C1 (configuration not stated) | -7 | 0 | -1 | -72* | 10
CCCCN(C=O)c1c(CC)nc2c(OCCOc3ccc(F)cc3)cccn12 | 10 | / | / | 1 | /
Clc1ccc(N2CCN(Cc3ccco3)CC2)cc1 | -9 | 1 | -8 | ? | -2
Cc1cccc(C)c1NC(=O)c1oc2c(c1C)-c1nn(Cc3ccccc3)cc1CC2 | 1 | 0 | 3 | / | -16
COC(=O)CN1C(=O)C(C)(C)c2cc(S(=O)(=O)Nc3ccc(Br)cc3F)ccc21 | -9 | 4 | -2 | / | 19
Cc1ccc(C)c(OCC(O)CN2CCc3ccccc3C2)c1C (configuration not stated) | -16 | 3 | -7 | -115* | 10
SMILES | D3 ag | D1 agonist | D1 potentiator | D3 antag | D1 antag
Cc1cc(C)c2ccc(C(=O)O)nc2c1O | -6 | 1 | -3 | -63* | -17
Cc1cc(C)cc(NC(=O)CSc2nc(-c3ccccc3)c3cc(F)ccc3n2)c1 | 4 | 1 | 6 | / | 11
COc1ccc2cc3cc(C(=O)NCCN4CCc5ccccc5C4)oc3nc2c1 | -13 | 3 | -3 | ? | -12
Cc1cc(Cl)ccc1OC(C)C(=O)NNC(=O)C1CCCCC1C(=O)O (configuration not stated) | -8 | 12 | -4 | -14 | 3
COc1cc([N+](=O)[O-])cc(/C=N/NC(=O)c2cc(-c3ccccc3)nc3ccccc23)c1O | 7 | 2 | -8 | 0 | -15
CCOC(=O)c1c(C)sc(-c2c(-c3ccc(OC)c(F)c3)[nH]c3c2c(=O)[nH]c(=O)n3C)c1O | -7 | 21 | 1 | / | 6
Cc1occc1-c1nnc(SCC(=O)Nc2nc3ccccc3s2)o1 | 24 | 2 | 2 | -103* | 17
OC(c1cccc(CN2CCCCC2)c1)c1ncc(-c2cccc3ccccc23)[nH]1 (configuration not stated) | -18 | / | / | -54* | /
Cc1ccc(OCC(=O)NCC2(N3CCOCC3)CCCCC2)cc1C | 5 | 3 | -1 | / | -11
Cc1ccc(S(=O)(=O)c2nc(NCCN(C)C)sc2Cl)cc1 | -1 | 6 | -8 | -68* | -37*
CS(=O)(=O)N(CC(=O)N1CCc2ccccc2C1)c1cccc([N+](=O)[O-])c1 | -9 | 1 | -4 | -3 | -78*
Cc1ccc2nc(Cl)c(CNCc3ccccc3)cc2c1 | -2 | 4 | 5 | -10 | -35*
CCOc1ccccc1NC(=O)c1nc(S(=O)(=O)Cc2ccccc2)ncc1Cl | -24 | 1 | -1 | -107* | -18
Nc1c(C(O)(C(F)(F)F)C(F)(F)F)cc(C(O)(C(F)(F)F)C(F)(F)F)c2ccccc12 | 0 | 40* | 4 | -83* | -30
O=C(CSc1nnnn1-c1cccc2ccccc12)Nc1ccc(C(=O)O)cc1 | 11 | 9 | -2 | 11 | 21
COc1ccc(C)cc1NC(=O)CN1C(=O)CCc2cc(S(=O)(=O)N3CCOCC3)ccc21 | 3 | 4 | 1 | / | -8
COc1ccc(CCNC(=O)c2ccc(Cn3c(=O)c4ccccc4n(CC(=O)C(C)(C)C)c3=O)cc2)cc1OC | 1 | 5 | 0 | / | 5
O=C(CCCN1C(=O)CCC1=O)Nc1ccc(Br)cc1F | -5 | 1 | -3 | 13 | -32*
CCc1nnc(NC(=O)c2ccc(S(=O)(=O)N(C)Cc3ccccc3)cc2)o1 | -1 | 0 | -3 | -1 | -3
O=C(CN1CCN(Cc2ccccc2)CC1)c1c[nH]c2ccccc12 | -12 | 5 | -4 | -54* | -7
CCOc1ccc(/C=C/c2nc(C#N)c(Nc3ccc(OC)cc3)o2)cc1 | 14 | 3 | 0 | / | 5
COc1cccc2cc(C(=O)N(C)C3CCN(C)CC3)c(=O)oc12 | -7 | 1 | -10 | 29 | -39*
O=C(CC1N=C2c3ccccc3N=C(SCc3cccc(Cl)c3)N2C1=O)NCCc1ccccc1 (configuration not stated) | -6 | 6 | 8 | / | 18
NC(=O)[C@H](Cc1cc2ccccc2s1)NC(=O)[C@@H]1CC2(CC(c3cccc(NC(=O)[C@@H]4CCC(=O)N4)c3)=NO2)CN1C(=O)/C=C/c1c(F)cccc1Cl (some centres not stated) | 34* | 2 | 6 | 9 | 6
COc1ccc(-c2nc(NC(=O)c3[nH]c(C)c(C(C)=O)c3C)sc2C)cc1 | 5 | 15 | -12 | 11 | -91*
COc1ccc(NC(=S)N(CCCN2CCCC(C)C2)Cc2cccs2)cc1 (configuration not stated) | -21 | 2 | -3 | -82* | -11
COc1ccccc1C1CCN(Cc2ccc(Cl)cc2Cl)CC1 | -18 | 4 | 2 | -96* | 0
